PubChem BioAssay AID1159580 (chemical genetic matrix, 2015)
The whole screen tested about 5,500 compounds, of which about 2,000 (36%) were called active. Inconclusive results (about 18%) are left out. Cut-off read from the data, not from the text of the source: active = normalized growth mostly below about 0.91 (no sharp cut-off); inconclusive = no clear call, values can overlap the other calls; inactive = mostly above about 0.92. Some of the results follow.

Experiment: chemical genetic growth profiling, strain panel (AID 1159580);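 note: tested at 20 µM; growth read once vehicle control cultures reached saturation at 30 °C; 1 = growth at the plate median or of vehicle wells; lower values mean less growth of the strain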
Details: S. cerevisiae deletion strains, growth OD

Measured: normalized growth

C#CCn1c(=O)c2c(ncn2C)n(C)c1=O
inactive: locus YAL013W, strain DEP1, active compounds read low 0.982 | locus YAL040C, strain CLN3, active compounds read low 1.01 | locus YCL061C, strain MRC1 (second series), active compounds read low 1.01 | locus YDR150W, strain NUM1, active compounds read low 0.999 | locus YDR363W, strain ESC2, active compounds read low 0.989 | locus YER002W, strain NOP16, active compounds read low 0.997 | locus YGR078C, strain PAC10, active compounds read low 1.01 | locus YGR229C, strain SMI1, active compounds read low 1.03 | locus YJR075W, strain HOC1, active compounds read low 0.994 | locus YMR263W, strain SAP30, active compounds read low 0.995 | locus YMR307W, strain GAS1, active compounds read low 1.01 | locus YNL175C, strain NOP13, active compounds read low 0.998 | locus YNL197C, strain WHI3, active compounds read low 0.977 | locus YNL224C, strain SQS1, active compounds read low 1.01 | locus YNL322C, strain KRE1, active compounds read low 0.987 | locus YOR083W, strain WHI5 (second series), active compounds read low 0.965 | locus YPL241C, strain CIN2, active compounds read low 1
